Screening data from PubChem.
Vaccinia Venus: vaccinia inhibition (Venus reporter); Vaccinia virus Venus reporter expression, fluorescence; 330,000 compounds, 0.46% hits; Potency, µM (doses to about 36.5 µM), without a hit: at the top dose activity change, negative = inhibition, hits mostly inhibitors; calls by dose curve; tested in A549 cells; also: potency is read from the fitted curve at half-maximal effect; nearly all actives have a fitted effect of over 30% in size
HCMV antiviral: blocks human cytomegalovirus replication | HFF cells, HCMV-luciferase reporter, 72 h; stronger effect = lower value | activity change, negative = inhibition, % at 57.5 µM | 410,000 compounds, 4.5% hits | AID 1259415; in the data active = activity change below about -60%; inconclusive = no clear call, values can overlap the other calls; inactive = above about -39%
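Screen run at 2 compound doses on HFFs infected with reporter HCMV, MOI 1 PFU/cell. Luciferase activity from cell lysates at 72 h post infection gave inhibition relative to buffer-only and Salinomycin wells.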
VACV mCherry inh: vaccinia inhibition (mCherry reporter) | Vaccinia virus mCherry reporter infection, fluorescence | Potency, µM (series often up to 36.5 µM), without a hit: top-dose activity change, negative = inhibition, hits mostly inhibitors | 310,000 compounds, 0.63% hits | AID 720579; calls by dose curve; tested in A549 cells; also: potency is read from the fitted curve at half-maximal effect; nearly all actives have a fitted effect of over 35% in size
FMDV inh: blocks foot and mouth disease virus; Potency, µM (series often up to 57.9 µM), for the others: at the highest dose activity change, negative = inhibition, most hits filed as inhibitors; 410,000 compounds, 1.2% hits; FMDV antiviral cell-based qHTS; AID 1159524; calls by dose curve; tested in HEK293T cells; also: read-out not given here; potency is read from the fitted curve at half-maximal effect; nearly all actives have a fitted effect of over 45% in size
HCV inh: HCV inhibition | Huh7.5.1 HCVcc-Cre infection, luciferase reporter, 44 h | Potency, µM (top dose mostly 41.8 µM), for the others: at the top dose activity change, negative = inhibition, hits mostly inhibitors | 340,000 compounds, 3.4% hits | AID 651820; active = well fitted inhibition curve with a large enough effect; inconclusive = small, poorly fitted or top-dose-only effect, or another doubt; inactive = no such curve, though single readings can be large or run the other way; also: potency is read from the fitted curve at half-maximal effect
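Cells seeded at 1,000/well and cultured 4 h, then compounds added followed by HCVcc-Cre virus (~0.5 moi). After 44 h further culture, luciferase substrate was added, plates held 15 min at room temperature, and luminescence read for 15 sec.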
Starred values were filed as active, the others as inactive; i = inactive; ? = inconclusive; · = not tested or not shown; [ ] = dose if it differs, or a comment. This is a sample that favours compounds with a hit; in the whole collection about 7.3% have one here. % is scaled to controls: 0 for no effect and ±100 for the full control effect.

SMILES	Vaccinia Venus	HCMV antiviral	VACV mCherry inh	FMDV inh	HCV inh
CCCCCCN1C[C@H](n2cc(C3CC3)nn2)[C@@H](O)C[C@@H]1c1ccccc1	11µM*	-38	?	-26%	·
CCN(CC)C(=O)Cn1cc(C(=O)C(=O)Nc2ccc3c(c2)OCO3)c2ccccc21	-8%	11	-2%	3%	·
CC(=O)C(Sc1ccc2nnc(-c3ccncc3)n2n1)C(C)=O	-11%	-62*	5%	-20%	-3%
Cc1ccc(N2C(=O)NC(=O)/C(=C/C=C/c3ccco3)C2=O)cc1	-25%	-98*	-16%	?	?
CN1CCN(C(=O)C2CCN(S(=O)(=O)c3cnc[nH]3)CC2)CC1	-8%	16	i	-20%	12%
CCOC(=O)C1=CCN(S(=O)(=O)c2ccc(C)cc2)C1c1ccc(CC)cc1 (centres undefined)	-18%	-97*	-3%	-15%	·
Cc1[nH]c2ccccc2c1C1(O)C(=O)N(Cc2ccccc2Cl)c2ccccc21 (centres undefined)	-12%	?	-16%	?	·
COc1ccc(NC(=O)c2ccc(S(=O)(=O)N(C)c3ccccc3)cc2)cn1	·	-62*	·	18µM*	?
COc1ccc(OC)c(-c2csc(NC(=O)C3COc4ccccc4O3)n2)c1 (centres undefined)	-19%	-7	-27%	-26%	?
CCN1C[C@]2(C)CC[C@H](OC)[C@@]34[C@H]1C1(OCO[C@@]15C[C@H](OC)C1C[C@]3(O)C5[C@H]1OC)[C@@H](O)[C@H]24	·	·	·	-11%	·
COc1ccc(C(=O)C[n+]2cccc3cc(OC)ccc32)cc1	-14%	-66*	-21%	-11%	?
Cc1ccc([C@H]2C[C@H](O)[C@@H](n3cc(C4CC4)nn3)CN2Cc2cccs2)cc1	11µM*	13	?	34%	·
COc1ccc(-c2sc3cc(OC)c(OC)cc3c2C#CC(C)(C)O)cc1	-27%	-32	-9%	0%	1.4µM*
CCCCN(CC)CCCNC(=O)c1ccc2c(c1)N(Cc1ccc(C)cc1)C(=O)c1ccccc1S2	?	-98*	13µM*	?	·
CC(C)(C)C1CCC(CN2C(Nc3ccccc3)=NC[C@@H]2Cc2ccccc2)CC1 (some centres undefined)	?	-76*	?	?	?
O=C(c1ccc(Br)cc1)c1sc(N2CCOCC2)nc1-c1ccccc1	-7%	42	-3%	?	7.9µM*
Cc1cc(Nc2ccc(Cl)cc2)nc(NCc2ccccc2)n1	?	-31	11µM*	32µM*	?
C=Cn1cc[n+](CC(=O)c2ccc(-c3ccccc3)cc2)c1	0%	-63*	i	-22%	?
CCn1c(=O)c2cc(C(=O)N(CCN(C)C)Cc3ccccc3)sc2c2ccccc21	-19%	?	?	-9%	·
COc1cc(NC(=O)COc2cccc(OC)c2)cc(OC)c1	0%	19	21%	·	-21%
Cc1ccc(CNC(=O)CCCn2c(=O)c3ccccc3n(Cc3ccc(Cl)cc3)c2=O)cc1	-15%	6	-20%	-19%	·
COc1ccc(NC(=O)CCS(=O)(=O)c2nc(-c3ccc4c(c3)OCO4)cc(C(F)(F)F)n2)cc1	-14%	-76*	i	-6%	·
Cc1ccc(N(CC(=O)Nc2ccccc2C(=O)NCc2ccco2)S(=O)(=O)c2ccccc2)cc1C	-15%	5	-2%	-15%	?
N#Cc1ccc(C(=O)Nc2nc3ccccc3[nH]2)cc1	-1%	90	-18%	-4%	-2%
Cc1cc(Nc2ccc(Br)cc2)nc(-c2ccccc2O)n1	·	6	·	14%	13µM*
SMILES	Vaccinia Venus	HCMV antiviral	VACV mCherry inh	FMDV inh	HCV inh
CN(C)S(=O)(=O)c1cccc(NC(=O)c2cccc(N3C(=O)CCC3=O)c2)c1	-7%	-13	-4%	-10%	6%
COC(=O)CC(NC1CCN(c2nc(C)c3cc4c(cc3n2)CCC4)CC1)C(=O)OC (centres undefined)	4%	·	-10%	-2%	·
CCC(=O)NC(c1ccco1)c1cc(Cl)c2cccnc2c1OC (centres undefined)	·	-4	·	0%	·
CCCCC(=O)NC(c1cccc([N+](=O)[O-])c1)c1ccc2cccnc2c1O (centres undefined)	·	-103*	·	8%	?
COCCNC(=S)N(CCc1c(C)[nH]c2ccc(C)cc12)Cc1ccco1	-20%	13	-23%	12%	?
Brc1cccc(Nc2nc(-c3cccnc3)cs2)c1	-22%	113	?	-27%	10µM*
Cc1c(C(C)C)c(=O)n(-c2ccc(S(=O)(=O)NCc3ccccc3)cc2)n1C	-12%	-85*	-20%	?	0.89µM*
CC(=O)N1CCN(c2ccc(NC(=O)c3cc4ccccc4o3)cc2)CC1	·	0	·	17%	?
CCc1nn(CCCC(=O)NCc2ccco2)c(=O)c2cc3occc3n12	-8%	?	i	-7%	?
CC(C)CCn1c(Cl)nc2c1c(=O)n(C)c(=O)n2C	·	-32	·	-21%	-9%
Cc1cc(C)n(-c2ccc(C(=O)OCC(=O)Nc3cc(Cl)ccc3[N+](=O)[O-])cc2)n1	-14%	113	-10%	-18%	17%
Cc1[nH]nc2c1C(c1ccc(F)cc1)C(C#N)=C(N)O2 (centres undefined)	-4%	54	-11%	?	12%
CCCOc1ccc(NC(=O)CC2C(=O)N(c3cccc(OC)c3)C(=O)N2Cc2cccs2)cc1 (centres undefined)	-16%	-13	-16%	3%	·
O=C(Nc1ccc(S(=O)(=O)N2CCCCC2)cc1)C1CC(=O)N(Cc2ccccc2)C1 (centres undefined)	-21%	-39	i	13%	6%
O=C(Cc1ccccn1)N1CC(=O)N2[C@H](C1)[C@@H](c1ccc(Br)cc1)[C@@H]2CO	·	63	·	·	·
CCOc1ccc(-c2nnc(SCC(=O)NCCc3ccccc3)nc2-c2ccc(OCC)cc2)cc1	-14%	-9	-22%	-10%	·
CN(C)CCP(=O)(c1ccccc1)c1ccccc1	-9%	-18	-11%	7%	-8%
O=S(=O)(/N=S1\CC=CCN1S(=O)(=O)c1ccccc1)c1ccccc1 (centres undefined)	-15%	-27	-9%	-27%	-1%
Cc1ccc(-c2csc(-c3ccncc3)n2)cc1	·	53	·	0%	-9%
O=C(CSc1nc(-c2ccccc2)c2ccccc2n1)Nc1ccc(F)cc1	-10%	-17	-11%	-20%	·
O=C1c2ccccc2NC(c2ccc(Br)s2)N1O (centres undefined)	·	-75*	·	3%	?
CC(C)CC(=O)NC(=S)Nc1ccc(S(=O)(=O)Nc2nccs2)cc1	-13%	-71*	-25%	73%	23%
O=C(Nc1nc(-c2ccccc2)cs1)c1ccc(S(=O)(=O)N2CCc3ccccc32)cc1	?	-77*	i	?	10µM*
CC(C)(C)OC(=O)N1CC=C2C(C#N)=C(N)C(C#N)(C#N)C(c3cccs3)C2C1 (centres undefined)	·	43	·	22µM*	?
